D2 ag-1 – agonists of human D2 dopamine receptor | HEK293 T-REx D2 cells, calcium flux agonist mode | activation, % at 2 µM | AID 485358 | 0.53% of 340,000 active;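 active means activation over 3 SD above normal in the single-dose calcium agonist read, cut at about 30% in these data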; further: 0% is about no effect
Target sequence (P14416 whole entry, looked up): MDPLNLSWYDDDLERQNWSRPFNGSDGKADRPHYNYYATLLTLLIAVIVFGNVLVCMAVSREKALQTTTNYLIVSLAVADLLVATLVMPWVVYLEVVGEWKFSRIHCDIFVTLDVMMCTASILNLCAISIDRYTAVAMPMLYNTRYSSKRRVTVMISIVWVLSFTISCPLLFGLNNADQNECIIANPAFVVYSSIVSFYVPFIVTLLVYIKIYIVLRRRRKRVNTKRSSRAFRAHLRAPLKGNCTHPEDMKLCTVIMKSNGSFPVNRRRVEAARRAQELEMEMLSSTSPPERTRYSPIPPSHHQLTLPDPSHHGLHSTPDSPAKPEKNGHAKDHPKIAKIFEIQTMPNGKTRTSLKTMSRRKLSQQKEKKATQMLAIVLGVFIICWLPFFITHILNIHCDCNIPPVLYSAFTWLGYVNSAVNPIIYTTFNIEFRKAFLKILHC
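Tetracycline-induced HEK293 T-REx cells with force-coupled D2 receptor, plated overnight at 30 C, loaded with no-wash calcium dye. After a 10 s baseline, compound was pin-added and calcium flux read kinetically for 180 s; calcium rises flagged agonists.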
D2 antagonist – antagonists of human D2 dopamine receptor | P14416 | HEK293 TREx D2 cells, calcium flux, dopamine EC80 | inhibition, % at 10 µM | 2% of 340,000 active; in the data active means inhibition above about 30%; inactive means below that, where a call was filed; further: 0% is about no effect
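Overnight-induced (tetracycline, 30 C) HEK293 T-REx cells carrying force-coupled D2 receive a no-wash calcium dye, then compound, then EC80 dopamine at 180 s; signals are read kinetically throughout.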
D2 PAM-1 – human D2 receptor positive allosteric modulation. P14416. DiscoveRx D2 beta-arrestin cells, luminescence, 90 min; 100% = 57 uM dopamine signal. potentiation, % (test concentration not listed). 0.23% of 360,000 active. AID 624464; in the data active means potentiation above about 50%; inconclusive means mostly about 30% to 49%
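D2 cells co-treated with compound plus 50 nM dopamine (EC20) for 90 min at 37 deg C to detect potentiation. Beta-arrestin recruitment was read as enzyme-fragment luminescence after 1 h at ambient temperature. Full response was set by 57 uM dopamine.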
D2 ag-2 – human D2 receptor agonism in beta-arrestin assay | 0.084% of 360,000 active | P14416 | activation, % (test concentration not listed) | DiscoveRx PathHunter D2 beta-arrestin, luminescence, 90 min; 100% = 57 uM dopamine signal; in the data active means activation above about 40%; inconclusive means between about 15% and that limit
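Agonist mode: compounds alone added to overnight-plated D2 PathHunter cells for 90 min at 37 C, with 57 uM final dopamine (EC100) defining full response. Beta-arrestin recruitment detected by chemiluminescent reagent, read after 1 h at ambient temperature.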
D2 PAM-2 – positive allosteric modulators of human D2 dopamine receptor. 0.34% of 340,000 active. HEK293 T-REx D2, calcium flux, EC20 dopamine potentiation. potentiation, % at 10 µM. P14416;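 active means potentiation over 3 SD above the plate norm, cut at about 30% in these data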; further: 0% is about no effect
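Primary screen. Calcium kinetics in induced HEK293 T-REx D2 cells: compound pre-addition 180 s, EC20 dopamine, 180 s more.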
D3 arrestin ag – D3 receptor agonism confirmed, beta-arrestin readout; shares compounds with D2 ag-1; DiscoveRx D3 beta-arrestin cells, luminescence, 90 min; Potency, µM (titrated, usually from 76.9 µM), without a hit: at the top dose activation, usual class: activators; 4% of 2,300 active;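 further: potency means the concentration at half of the fitted maximal effect; 100% = dopamine control response; nearly all actives have a fitted effect of over 70% in size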
D2 ag-3 – counter-screen for D3 agonists: human D2 dopamine receptor agonism; shares compounds with D2 ag-1; DiscoveRx PathHunter D2 beta-arrestin, luminescence, 90 min; response scale: percent relative to full dopamine signal; Potency, µM (highest dose often 76.9 µM), for the others: top-dose activation, usual class: activators; 5.9% of 2,300 active; AID 720507; further: potency means the concentration at half of the fitted maximal effect; % of control where 0% means no effect; nearly all actives have a fitted effect of over 70% in size
* = called active by the depositor; ? = inconclusive; nt = not tested or not shown. Sampled rows, rich in hits. Any-hit rate of the full collection: about 2.4%. Unless noted, the call rests on the fitted dose curve; in most records, active means well fitted activation curve with a large enough effect; inconclusive means small, poorly fitted or top-dose-only effect; inactive means flat fitted curve, though single readings scatter.

SMILES	D2 ag-1	D2 antagonist	D2 PAM-1	D2 ag-2	D2 PAM-2	D3 arrestin ag	D2 ag-3
COc1ccc(CN2CCN(c3ccccn3)CC2)c(OC)c1	84*	83*	3	?	-22	22%	?
O=C1CC(=O)Nc2cc(S(=O)(=O)Nc3ccc(Cl)c(C(F)(F)F)c3)ccc2N1	0	10	6	5	3	nt	nt
O=C(CCCC(=O)OCC(=O)c1ccc(Cl)cc1Cl)Nc1cc(C(F)(F)F)ccc1Cl	1	19	-40	-11	-11	nt	nt
CCCc1nn2c(=O)cc(COC(=O)c3ccc(NC(=O)c4cccs4)cc3)nc2s1	1	nt	nt	nt	5	nt	nt
COc1ccc(CNC(=O)CCC(=O)N2CCN(C(C)=O)CC2)cc1	1	8	-4	6	-2	nt	nt
CC(=O)N1C(O)CC(C)N1c1ccccc1 (configuration not stated)	0	0	8	2	-3	2%	-3%
CCOC(=O)C1CCN(Cc2ccc(OCc3ccccc3)cc2)CC1	68*	59*	0	11	-19	0%	?
COc1ccc(NCc2cc3cc4c(cc3n(CC(=O)Nc3ccccc3)c2=O)OCO4)cc1	nt	nt	nt	nt	5	nt	nt
O=C(c1cccs1)N1CCN(Cc2cccc([N+](=O)[O-])c2)CC1	71*	38*	-7	-1	-16	24%	?
CC(=O)c1cc2c(C)c(C(=O)c3ccccc3)oc2cc1O	36*	-9	-27	-3	-10	1%	-2%
O=S(=O)(CCN1CCN(c2ccccn2)CC1)c1ccc(Cl)cc1Cl	50*	12	-9	3	-6	19%	11%
COC(=O)C1=C(C(=O)OC)C(C(=O)OC)C(C(=O)OC)C(C(=O)OC)(C(=O)OC)C(C(=O)OC)=C1C(=O)OC (configuration not stated)	nt	nt	8	-4	nt	nt	nt
CC1CC(C)CN(CCCSc2ccccc2)C1 (configuration not stated)	0	25	-38	-4	11	nt	nt
CC[n+]1c(-c2ccc(C)cc2)csc1Nc1c(C)n(C)n(-c2ccccc2)c1=O	66*	52*	-41	3	-16	1%	24%
CCOC(=O)C1(Cc2cccc(OC)c2)CCN(Cc2cnc(SC)nc2)CC1	59*	93*	3	-2	-19	0%	?
c1ccc2sc(SCSc3nc4ccccc4s3)nc2c1	32*	12	0	-4	-25	-7%	?
Cc1ccc(CC(=O)O/N=C(\N)Cc2ccc([N+](=O)[O-])cc2)cc1	-1	-16	12	7	-6	nt	nt
Nc1nc(CN2CCN(c3ccccc3)CC2)nc(Nc2ccc(Cl)cc2)n1	64*	77*	?	43*	-24	?	18µM*
Cc1ccc(C)c(NC(=O)Nc2csc3c2CCCC3)c1	-1	nt	nt	nt	-26	nt	nt
CCC(C)(C)n1nnnc1C(c1ccccc1)N1CCc2ccccc2C1 (configuration not stated)	-1	3	-7	1	9	nt	nt
CSCCC(NC(=O)c1ccccc1)C(=O)NCCCSc1ccccc1 (configuration not stated)	0	-15	-4	-2	17	-4%	-6%
CC(=O)Nc1ccc(NC(=O)COc2cc(O)c3c(c2)OC(C)(C)CC3=O)cc1	3	-12	-9	-3	-2	nt	nt
O=C(Nc1cccc(S(=O)(=O)N2CCCCC2)c1)c1ccc(OCC2CCCO2)cc1 (configuration not stated)	0	-1	-2	-3	-2	nt	nt
CCCCOc1ccc(C(=O)N(Cc2ccc(N(C)C)cc2)Cc2ccco2)cc1	0	nt	nt	nt	-12	nt	nt
Cc1ccc(Oc2cnc3ccccc3n2)cc1	1	-4	-3	-3	-6	nt	nt
SMILES	D2 ag-1	D2 antagonist	D2 PAM-1	D2 ag-2	D2 PAM-2	D3 arrestin ag	D2 ag-3
COc1cc(C(=O)OCc2cccc(OC)c2OC)ccc1OCC(=O)N1CCOCC1	-1	-9	-4	-5	-4	0%	-3%
COc1ccc2cc(C(=O)/C=C/c3cc(OC)c(O)c(OC)c3)ccc2c1	4	16	-4	-4	3	nt	nt
O=C(O)CCSc1ccc([N+](=O)[O-])cc1[N+](=O)[O-]	nt	nt	2	14	-4	?	6%
CC(=O)c1cc(-c2ccc(F)cc2)n(CC(=O)NC2CCCCCC2)c1C	-1	nt	nt	nt	-4	nt	nt
CC(=O)Nc1ccc(S(=O)(=O)NCCc2csc3nc(-c4ccc(Cl)cc4)nn23)cc1	2	nt	nt	nt	-6	nt	nt
CN1CC2=Cc3ccccc3OC23Oc2ccccc2C=C3C1	59*	64*	-42	-8	-18	-19%	-8%
CC1CCN(c2ncnc3c2cnn3-c2ccc(F)cc2)CC1	1	nt	nt	nt	18	nt	nt
COc1ccc(NC(=O)CSc2cn(CCNC(=O)c3c(F)cccc3F)c3ccccc23)cc1	1	nt	nt	nt	-2	nt	nt
O=C1CC(c2ccccc2)NN1 (configuration not stated)	0	-9	-16	-8	-14	-7%	-3%
CCc1ccc(CNC(=O)C2CCN(c3nnc(-n4c(C)ccc4C)s3)CC2)cc1	0	nt	nt	nt	-5	nt	nt
COc1ccccc1CNCC(=O)Nc1cc(S(=O)(=O)N2CCCCCC2)ccc1Cl	0	85*	-21	1	-5	23%	30%
COc1cccc(-n2c(=O)c3sc4ccccc4c3n(CC(=O)Nc3ccccc3OC)c2=O)c1	1	nt	nt	nt	-1	nt	nt
O=C(Nc1cccc(Cl)c1)c1ccc(F)c(S(=O)(=O)NCc2ccc3c(c2)OCO3)c1	-2	2	-8	5	-1	3%	4%
O=C(CCN1C(=O)c2ccccc2S1(=O)=O)N1CCN(c2ccccc2)CC1	0	11	-28	4	-6	nt	nt
COc1ccccc1C1c2c(-c3ccc(Cl)cc3)n[nH]c2C(=O)N1c1ccc(C)cc1 (configuration not stated)	1	nt	nt	nt	3	nt	nt
COc1cc(CN2CCC(C(=O)N3CCN(c4ccccc4F)CC3)CC2)ccc1O	39*	39*	1	8	-21	?	22%
O=S(=O)(NCC(c1cccnc1)N1CCN(Cc2ccccc2)CC1)c1cc(F)ccc1F (configuration not stated)	70*	43*	-5	11	-15	4%	17%

Source: PubChem (National Center for Advancing Translational Sciences (NCATS))
